Source: PubChem
D1 agonist: Allosteric Agonists of the Human D1 Dopamine Receptor: qHTS; D(1A) dopamine receptor (Homo sapiens), P21728; HEK293 T-REx D1 cells, calcium flux, agonist mode; activation, % at 2 µM; 1% of 360,000 active; also: 0% is about no effect
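Inducible HEK293 T-REx D1 cells, force-coupled to calcium signalling, were plated at 4000 cells/well with tetracycline and held overnight at 30 C. After no-wash calcium dye loading, compound-evoked calcium rise over 180 s flagged agonists.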
Epigenetic derep: Quantitative High-Throughput Screen for Regulators of Epigenetic Control | murine LDR cells, GFP reporter derepression, 30 h | Potency, µM (series often up to 53.9 µM), without a hit: at the highest dose GFP activation, actives largely listed as activators | 0.2% of 280,000 active | AID 1865, 2009; active = well fitted activation curve with a large enough effect; also: potency is read from the fitted curve at half-maximal effect; % of control where 0% means no effect; nearly all actives have a fitted effect of over 60% in size
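GFP-positive cell count by laser-scanning cytometry (objects 20–120 um) after 30 h, 37 C compound exposure of murine LDR cells; reporter is CMV-GFP integrated at a silenced locus, inducible by HDAC or DNMT inhibitors.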
TRHR enhancer: qHTS for Small Molecule Agonists and Allosteric Enhancers of Human TRH Receptor: Primary Screen for Enhancers; Thyrotropin-releasing hormone receptor (Homo sapiens), P34981; TRHR cells, fluo-8 calcium fluorescence, EC20 TRH enhancement; enhancement, % at 2 µM; 0.66% of 360,000 active; in the data active = enhancement above about 30%; also: 0% is about no effect
Target sequence (P34981 whole entry, looked up): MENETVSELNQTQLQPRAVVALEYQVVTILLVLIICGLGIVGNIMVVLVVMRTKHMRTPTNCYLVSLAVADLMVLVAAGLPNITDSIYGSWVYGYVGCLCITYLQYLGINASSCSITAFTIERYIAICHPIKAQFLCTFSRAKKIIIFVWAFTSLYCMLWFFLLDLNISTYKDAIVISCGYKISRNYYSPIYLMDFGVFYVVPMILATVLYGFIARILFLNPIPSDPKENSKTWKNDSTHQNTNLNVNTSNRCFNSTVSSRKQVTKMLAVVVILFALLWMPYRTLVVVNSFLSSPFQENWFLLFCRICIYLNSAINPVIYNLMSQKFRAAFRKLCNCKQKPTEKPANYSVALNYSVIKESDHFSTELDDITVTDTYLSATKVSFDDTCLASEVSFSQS
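Enhancer read-out: after compound pinning and an initial kinetic agonist-mode read, an EC20 of TRH (10 nM final) was injected and fluo-8 calcium signal (Ex 480/Em 530) followed at 1 s/cycle for 100 cycles in TRHR-expressing cells.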
D1 potentiator: Potentiators of Human D1 Dopamine Receptor: qHTS; D(1A) dopamine receptor (Homo sapiens), P21728; HEK293 TREx D1 cells, calcium flux, dopamine EC20 potentiation; potentiation, % at 10 µM; 0.036% of 360,000 active; in the data active = potentiation above about 30%; also: 0% is about no effect
TRHR ag: qHTS for Small Molecule Agonists and Allosteric Enhancers of Human TRH Receptor: Primary Screen for Agonists; 0.18% of 360,000 active; Thyrotropin-releasing hormone receptor (Homo sapiens), P34981; TRHR cells, calcium flux fluo-8, FDSS agonist mode; activation, % at 2 µM; also: 0% is about no effect
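TRHR-expressing cells, plated overnight in medium with 10% serum, were loaded with fluo-8 calcium dye at room temperature. After a 10 s baseline, library compound was pin-added and calcium release was recorded kinetically (ex 480/em 530) as agonist response.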
D1 antagonist: Antagonist of Human D 1 Dopamine Receptor: qHTS; HEK293 TREx D1 cells, calcium flux, dopamine EC80; hits give low values; activity change, negative = inhibition, % at 10 µM; 3.2% of 360,000 active; AID 504652, 2011; in the data active = activity change below about -30%; also: % is scaled to controls: 0 for no effect and ±100 for the full control effect
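Kinetic fluorescence of a calcium dye serves as the read-out. D1-expressing Hek293 Trex cells, induced overnight at 30 C, are exposed to compound for 180 s before an EC80 dopamine addition, then read 180 s further.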
Active calls of the source: *; / = no result given; ! = not active in a repeat. Sampled rows, rich in hits. Any-hit rate of the full collection: about 4.6%. Rule as the data show it, unless noted: active = activation above about 30%; inactive = the rest.

SMILES	D1 agonist	Epigenetic derep	TRHR enhancer	D1 potentiator	TRHR ag	D1 antagonist
O=C1NCCN(Cc2ccc(F)cc2)C1=O	-2.4	-4.1%	1.6	-0.8	0.8	-40.6*
COc1ccccc1NC(=O)Cn1c(=O)c(CNc2ccc(C)cc2)cc2cc3c(cc21)OCCO3	3.9	4.5%	3.4	4.3	0.3	-16.4
Cc1ccccc1CNS(=O)(=O)c1ccc2c(c1)OCCO2	20.4	-2.0%	11.2	-9.6	-0.4	-32.4*
Cc1ccc(S(=O)(=O)CC2CSc3nnc(C)c(=O)n32)cc1 (centres undefined)	1.5	2.2%	-0.6	1.4	0.4	8.2
O=C(Nc1ccc2c(c1)OCCO2)C1CCN(S(=O)(=O)c2cccc3nsnc23)CC1	/	3.8%	/	/	/	/
O=C(Nc1ccccc1C(=O)NCCN1CCOCC1)c1ccc(Cl)cc1Cl	0.5	-2.0%	5.4	-6.7	0.3	-30.8*
CC1CCCCN1C(=O)CSc1n[nH]c(-c2ccccc2)n1 (centres undefined)	0.8	2.4%	-3.6	2.7	0.2	-31.5*
Cc1oc(-c2ccc(C(=O)NCc3ccccc3F)cc2)nc1COc1ccccc1	10.9	5.2%	-19.5	-4.1	1.4	-54.4*
CCn1cc(C(=O)NCc2ccc(Cl)cc2)c(=O)c2cc(S(=O)(=O)N(C)C3CCCCC3)ccc21	4.3	0.1%	-0.5	3.1	0.9	4.3
Cc1ccc(N(C)S(=O)(=O)c2ccc(-c3cnc(C4CC4)o3)cc2)cc1	12.6	4.4%	5.2	-3.4	1.0	-31.7*!
Cc1ccc(NC(=O)Cn2c(=O)n(CC3CCC(C(=O)NC(C)C)CC3)c(=O)c3sccc32)cc1 (centres undefined)	2.4	0.8%	-1.9	-4.8	-0.3	-44.1*
Cc1ccc(S(=O)(=O)N(CC(=O)N2CCc3ccccc3C2)c2ccc(C)c(C)c2)cc1	0.6	2.9%	-5.8	-0.7	1.0	0.2
CCCc1nn2c(=O)cc(COC(=O)c3ccc(NC(=O)c4cccs4)cc3)nc2s1	-0.5	-1.4%	4.2	0.1	0.5	10.3
Cc1ccc(CSc2nc3c(cc2C#N)CCC3)cc1	1.4	-2.7%	2.3	-0.9	-0.2	-35.1*
CC(=O)c1ccc(NC(=O)c2cn(C)c(=O)c3ccccc23)cc1	-0.1	-1.2%	0.8	2.5	0.2	-7.3
COc1ccc(/C=C(\NC(=O)c2ccccc2)C(=O)NCc2ccco2)cc1	1.9	/	-10.6	-2.5	-0.2	-30.7*
O=C(/C=C/c1cn(CC(O)CN2CCCCC2)c2ccccc12)c1ccccc1 (centres undefined)	31.4*	16.8%	-1.1	-4.5	1.9	-49.9*
Cc1c(CN2CCN(CC(C)(C)C)C(CCO)C2)[nH]c2ccccc12 (centres undefined)	3.2	/	20.4	-2.4	0.5	21.0
Cc1ccc2nc(NS(=O)(=O)c3ccc(Cl)cc3)c(Nc3ccc(C(=O)O)cc3)nc2c1	10.9	-1.6%	1.5	-1.1	-0.5	-8.5
COc1ccccc1NS(=O)(=O)c1cccc(NC(=O)Nc2cccc(Cl)c2)c1	11.7	4.5%	-5.8	-12.8	2.3	-38.9*
C[C@@H]1CN(S(=O)(=O)c2ccc3c(c2)OCCO3)CCN1S(=O)(=O)c1c(F)cccc1F	2.4	/	0.0	1.0	0.1	-33.3*
CCOc1ccc(NC(=O)c2c(NC(=O)Cc3ccccc3)sc3c2CCCC3)cc1	-0.2	-0.2%	-5.0	-0.6	1.5	2.0
O=C(NCc1ccccc1Br)c1cccc2c1C(=O)c1ccc(N3CCOCC3)cc1S2(=O)=O	36.8*	/	-0.9	1.7	16.1	-18.5
O=C(Nc1nncs1)c1cccc(S(=O)(=O)N2CCc3ccccc32)c1	-0.3	-6.1%	32.6*	-4.2	0.5	11.5
COc1ccc(Cc2nnc(NC(=O)CSc3ccc(C)cc3)s2)cc1OC	224.0*	4.8%	9.4	6.4	0.1	-1.2
SMILES	D1 agonist	Epigenetic derep	TRHR enhancer	D1 potentiator	TRHR ag	D1 antagonist
CCS(=O)(=O)c1ccc(N=Nc2ccc(O)c3ncccc23)c(OC)c1	0.6	3.55µM*	3.0	-10.8	0.8	0.1
CCC(OC(=O)c1ccco1)C(=O)NCc1ccc(C)cc1 (centres undefined)	-0.6	0.0%	-22.5	-10.5	-0.2	-76.8*
O=C(Nc1ccc(OC(F)F)cc1)Nc1cccc(C(F)(F)F)c1	18.8	3.0%	-11.0	-4.8	4.0	-38.4*
COc1ccc(-c2nc(CNC(=O)Nc3ccccc3)c(C)o2)cc1	1.6	1.0%	-1.0	-0.1	0.5	3.7
COc1cc(C(=O)OCCCN(C)C)cc(OC)c1OC	1.0	0.0%	-6.0	-1.8	0.3	-38.8*
Cc1ccc(S(=O)(=O)N(CC(=O)Nc2ccc3c(c2)OCO3)c2cc(Cl)cc(Cl)c2)cc1	8.3	2.4%	16.8	-1.9	-0.5	-2.1
COC(=O)C1=COC(C)C2CN3CCc4c([nH]c5ccccc45)C3CC12 (centres undefined)	-0.6	1.0%	-7.8	-8.7	0.3	-12.6
COc1ccccc1CNC(=O)c1cc2cc(C)ccc2n1C	-0.9	-0.8%	2.6	-0.8	-0.2	-13.8
O=C(CC1CCCC1)N1CCN(S(=O)(=O)c2ccc(F)cc2)CC1	6.6	/	2.5	/	-0.1	13.8
Cc1nc(NCc2ccccc2)c2nc(-c3ccccc3)n(CCN3CCCCC3)c2n1	/	10.0%	/	/	/	/
O=C(c1ccc2c(=O)n3c(nc2c1)CCCCC3)N1CCN(c2ccc(F)cc2)CC1	0.8	1.2%	-2.1	-11.4	-0.4	-49.9*
O=C(Nc1ccc(F)cc1)c1nc(S(=O)(=O)Cc2ccccc2)ncc1Cl	2.2	/	-28.7	-2.2	-0.6	-50.9*
CCOC(=O)C1=C(C)n2c(s/c(=C/c3cccc([N+](=O)[O-])c3)c2=O)=NC1c1ccc(O)c(OC)c1 (centres undefined)	9.5	-1.0%	3.1	1.8	3.4	-90.4*
COc1ccc(-c2onc(C)c2C)cc1S(=O)(=O)N1CCc2ccccc21	11.0	-1.0%	1.3	-5.7	-0.7	-24.1
Cc1ccc(Cl)cc1N1CCN(C(=O)Cn2cnc3sc(C)c(S(=O)(=O)N4CCC(C)CC4)c3c2=O)CC1	6.0	3.5%	5.8	0.1	0.3	-29.0
COc1ccccc1NC(=O)CSc1nnc(-c2ccc(C)cc2)o1	1.1	0.0%	-4.8	-10.2	0.0	-82.3*
C=CCC(C)(O)c1ccc(OC)cc1 (centres undefined)	/	-0.1%	/	/	/	/
CCc1ccccc1NC(=O)c1cn(C)c(=O)c2ccccc12	-1.6	2.3%	-1.5	-0.4	-0.1	-68.9*
CC1(C)N([O-])C(c2ccccc2)=C[N+](=O)C1(C)C	1.9	-0.9%	-2.8	-8.0	-0.2	-1.4
Cc1ncc(CN2CCCC(C(=O)Nc3ccc(-c4cccc(F)c4)cc3)C2)n1C (centres undefined)	15.6	/	-0.4	-12.8	0.6	-31.6*
